The full data set covers some 21,000 targets. This sample favours those with the largest changes.
Compound: CC1Cc2ccccc2N1C(=O)C1CCCN(C1)C(=O)CCl (mixture of isomers) [TRIM25 ligand 11 (diastereomer mixture)]
Assay: probe-labelled cysteine peptide fold change vs DMSO (competition) (log2 fold change); higher = less target engagement (more negative = stronger competition)
Details: THP-1, incubation time: 4 h
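Also: competitive chemoproteomic profiling in live THP-1 cells with an iodoacetamide desthiobiotin (IA-DTB) probe, comparing probe-labelled peptide intensities in compound-treated cells against DMSO-treated controls.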

UniProt Q9NR30, sequence (Q9NR30 whole entry, looked up): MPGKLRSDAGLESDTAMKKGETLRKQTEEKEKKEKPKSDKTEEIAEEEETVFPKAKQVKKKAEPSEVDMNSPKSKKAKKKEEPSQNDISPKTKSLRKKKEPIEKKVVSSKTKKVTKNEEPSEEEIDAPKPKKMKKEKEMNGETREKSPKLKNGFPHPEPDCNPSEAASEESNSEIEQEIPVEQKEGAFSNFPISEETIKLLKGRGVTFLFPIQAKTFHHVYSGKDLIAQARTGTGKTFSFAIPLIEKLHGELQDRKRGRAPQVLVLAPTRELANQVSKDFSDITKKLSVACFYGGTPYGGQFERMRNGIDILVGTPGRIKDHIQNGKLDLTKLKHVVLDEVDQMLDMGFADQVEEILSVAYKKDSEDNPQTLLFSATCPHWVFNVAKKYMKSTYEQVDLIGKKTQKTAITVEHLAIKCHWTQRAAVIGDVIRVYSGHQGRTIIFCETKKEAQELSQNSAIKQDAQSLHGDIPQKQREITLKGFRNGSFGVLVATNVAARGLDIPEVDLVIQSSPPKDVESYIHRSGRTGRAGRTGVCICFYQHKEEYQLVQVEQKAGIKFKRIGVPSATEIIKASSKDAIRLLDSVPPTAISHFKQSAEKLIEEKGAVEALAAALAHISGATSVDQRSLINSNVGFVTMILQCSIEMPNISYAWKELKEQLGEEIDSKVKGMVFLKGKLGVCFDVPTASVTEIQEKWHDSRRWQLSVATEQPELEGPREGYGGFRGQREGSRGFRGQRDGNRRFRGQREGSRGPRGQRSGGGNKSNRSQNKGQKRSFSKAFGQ
UniProt Q14689, sequence (Q14689 whole entry, looked up): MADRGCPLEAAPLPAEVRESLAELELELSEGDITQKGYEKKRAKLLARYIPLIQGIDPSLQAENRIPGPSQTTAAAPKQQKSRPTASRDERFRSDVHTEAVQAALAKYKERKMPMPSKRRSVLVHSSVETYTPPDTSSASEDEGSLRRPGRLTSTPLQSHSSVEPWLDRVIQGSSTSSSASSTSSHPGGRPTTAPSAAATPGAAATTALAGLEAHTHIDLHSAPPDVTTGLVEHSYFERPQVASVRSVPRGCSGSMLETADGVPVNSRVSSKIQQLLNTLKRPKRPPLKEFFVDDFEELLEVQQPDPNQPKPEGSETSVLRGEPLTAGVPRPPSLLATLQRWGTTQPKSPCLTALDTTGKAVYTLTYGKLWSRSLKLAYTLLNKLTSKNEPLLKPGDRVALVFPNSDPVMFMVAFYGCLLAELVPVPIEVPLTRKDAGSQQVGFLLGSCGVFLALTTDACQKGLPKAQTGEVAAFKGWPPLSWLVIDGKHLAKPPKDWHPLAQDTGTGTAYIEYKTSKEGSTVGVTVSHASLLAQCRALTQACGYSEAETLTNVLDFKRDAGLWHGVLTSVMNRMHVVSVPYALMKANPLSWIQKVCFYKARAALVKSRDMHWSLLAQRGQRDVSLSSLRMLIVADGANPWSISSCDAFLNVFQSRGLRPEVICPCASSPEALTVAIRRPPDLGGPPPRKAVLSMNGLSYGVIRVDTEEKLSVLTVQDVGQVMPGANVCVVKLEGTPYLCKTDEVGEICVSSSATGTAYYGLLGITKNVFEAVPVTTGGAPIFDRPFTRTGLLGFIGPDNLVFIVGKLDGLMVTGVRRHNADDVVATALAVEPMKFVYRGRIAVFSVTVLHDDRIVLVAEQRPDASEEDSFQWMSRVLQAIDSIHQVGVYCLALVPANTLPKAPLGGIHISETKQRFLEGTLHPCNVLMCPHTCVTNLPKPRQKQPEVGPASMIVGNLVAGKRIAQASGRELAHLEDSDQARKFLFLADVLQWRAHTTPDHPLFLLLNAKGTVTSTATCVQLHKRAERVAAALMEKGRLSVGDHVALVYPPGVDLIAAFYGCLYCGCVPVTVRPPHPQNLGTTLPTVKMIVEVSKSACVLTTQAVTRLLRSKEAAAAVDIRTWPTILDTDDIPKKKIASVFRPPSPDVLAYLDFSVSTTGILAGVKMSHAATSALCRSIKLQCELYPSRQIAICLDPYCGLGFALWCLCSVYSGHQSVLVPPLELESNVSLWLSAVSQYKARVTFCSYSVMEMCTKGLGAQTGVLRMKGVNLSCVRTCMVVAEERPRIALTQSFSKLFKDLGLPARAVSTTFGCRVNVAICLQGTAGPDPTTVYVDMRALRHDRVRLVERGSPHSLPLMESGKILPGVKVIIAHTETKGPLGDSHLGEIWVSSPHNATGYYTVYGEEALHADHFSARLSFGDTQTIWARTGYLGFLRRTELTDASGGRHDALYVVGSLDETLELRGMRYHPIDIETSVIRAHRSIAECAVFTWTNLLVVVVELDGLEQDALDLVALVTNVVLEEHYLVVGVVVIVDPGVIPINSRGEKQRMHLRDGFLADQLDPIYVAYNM
UniProt Q86TI2, sequence (Q86TI2 whole entry, looked up): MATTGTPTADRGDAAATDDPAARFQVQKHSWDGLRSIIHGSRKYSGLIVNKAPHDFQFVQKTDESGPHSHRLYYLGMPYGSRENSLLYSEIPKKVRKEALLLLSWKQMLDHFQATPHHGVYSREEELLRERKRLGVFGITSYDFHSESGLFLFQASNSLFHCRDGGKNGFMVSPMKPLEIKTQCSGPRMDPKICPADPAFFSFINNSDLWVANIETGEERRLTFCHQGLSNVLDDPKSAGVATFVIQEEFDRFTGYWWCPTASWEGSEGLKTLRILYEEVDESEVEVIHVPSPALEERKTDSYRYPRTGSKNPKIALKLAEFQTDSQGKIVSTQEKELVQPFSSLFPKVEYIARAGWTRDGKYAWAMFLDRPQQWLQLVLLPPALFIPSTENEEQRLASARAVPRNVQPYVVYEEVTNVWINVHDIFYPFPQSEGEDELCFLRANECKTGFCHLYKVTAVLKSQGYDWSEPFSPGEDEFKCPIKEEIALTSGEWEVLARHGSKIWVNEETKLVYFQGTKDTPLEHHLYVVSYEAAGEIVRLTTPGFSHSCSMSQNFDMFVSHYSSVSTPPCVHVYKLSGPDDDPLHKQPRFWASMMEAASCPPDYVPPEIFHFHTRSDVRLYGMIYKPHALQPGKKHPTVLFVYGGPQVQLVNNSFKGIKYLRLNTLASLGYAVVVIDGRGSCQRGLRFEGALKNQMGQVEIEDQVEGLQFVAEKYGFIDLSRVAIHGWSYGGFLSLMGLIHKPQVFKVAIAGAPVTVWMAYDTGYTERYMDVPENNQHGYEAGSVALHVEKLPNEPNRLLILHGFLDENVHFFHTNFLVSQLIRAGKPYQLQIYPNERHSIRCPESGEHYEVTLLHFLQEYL
UniProt P51452, sequence (P51452 whole entry, looked up): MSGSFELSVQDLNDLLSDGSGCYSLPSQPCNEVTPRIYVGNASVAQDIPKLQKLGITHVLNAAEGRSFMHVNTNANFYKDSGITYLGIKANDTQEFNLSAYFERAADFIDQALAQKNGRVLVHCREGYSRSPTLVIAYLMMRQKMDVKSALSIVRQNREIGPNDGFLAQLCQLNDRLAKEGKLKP
UniProt Q7L014, sequence (Q7L014 whole entry, looked up): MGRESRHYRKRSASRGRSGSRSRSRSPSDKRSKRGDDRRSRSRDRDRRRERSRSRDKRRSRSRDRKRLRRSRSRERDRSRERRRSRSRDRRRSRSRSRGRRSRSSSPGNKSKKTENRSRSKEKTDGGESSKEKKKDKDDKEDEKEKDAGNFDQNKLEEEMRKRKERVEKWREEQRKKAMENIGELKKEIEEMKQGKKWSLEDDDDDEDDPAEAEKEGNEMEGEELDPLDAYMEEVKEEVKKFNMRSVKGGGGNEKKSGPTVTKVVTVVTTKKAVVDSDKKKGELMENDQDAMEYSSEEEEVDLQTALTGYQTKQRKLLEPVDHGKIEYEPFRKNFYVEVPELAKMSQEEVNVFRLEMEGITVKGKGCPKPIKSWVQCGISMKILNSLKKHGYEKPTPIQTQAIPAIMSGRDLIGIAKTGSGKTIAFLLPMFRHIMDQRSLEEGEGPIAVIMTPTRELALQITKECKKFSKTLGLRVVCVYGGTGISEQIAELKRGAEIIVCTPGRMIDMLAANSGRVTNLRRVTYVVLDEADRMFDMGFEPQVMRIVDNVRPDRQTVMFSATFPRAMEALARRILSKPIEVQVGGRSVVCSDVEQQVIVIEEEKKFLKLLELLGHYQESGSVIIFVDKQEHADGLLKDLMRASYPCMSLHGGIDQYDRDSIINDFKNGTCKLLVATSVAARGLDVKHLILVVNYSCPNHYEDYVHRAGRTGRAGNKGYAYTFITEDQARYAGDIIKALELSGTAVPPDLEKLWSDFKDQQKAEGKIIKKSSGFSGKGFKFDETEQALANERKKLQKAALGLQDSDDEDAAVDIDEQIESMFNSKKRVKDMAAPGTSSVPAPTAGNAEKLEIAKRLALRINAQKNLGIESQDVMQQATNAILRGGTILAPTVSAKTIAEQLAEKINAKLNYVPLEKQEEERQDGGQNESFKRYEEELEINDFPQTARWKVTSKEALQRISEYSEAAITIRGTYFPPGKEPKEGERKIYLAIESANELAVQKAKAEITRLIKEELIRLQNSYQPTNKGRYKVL
UniProt Q9Y394, sequence (Q9Y394 whole entry, looked up): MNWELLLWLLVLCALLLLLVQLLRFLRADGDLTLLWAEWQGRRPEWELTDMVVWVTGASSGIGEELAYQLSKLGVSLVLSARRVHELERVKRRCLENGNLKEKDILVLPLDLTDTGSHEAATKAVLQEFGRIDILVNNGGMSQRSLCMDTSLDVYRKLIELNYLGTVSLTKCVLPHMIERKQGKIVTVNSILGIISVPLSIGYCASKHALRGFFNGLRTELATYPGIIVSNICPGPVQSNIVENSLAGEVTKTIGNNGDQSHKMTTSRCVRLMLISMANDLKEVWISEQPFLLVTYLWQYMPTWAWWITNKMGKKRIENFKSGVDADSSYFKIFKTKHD
UniProt Q9H773, sequence (Q9H773 whole entry): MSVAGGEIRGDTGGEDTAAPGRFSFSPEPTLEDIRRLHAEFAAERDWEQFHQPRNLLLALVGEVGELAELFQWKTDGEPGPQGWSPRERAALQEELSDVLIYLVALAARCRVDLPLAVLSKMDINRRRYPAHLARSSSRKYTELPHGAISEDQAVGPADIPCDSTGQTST
UniProt P50238, sequence (P50238 whole entry, looked up): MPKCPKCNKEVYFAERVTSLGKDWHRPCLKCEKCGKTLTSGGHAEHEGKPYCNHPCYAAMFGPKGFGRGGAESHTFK

Target	probe-labelled cysteine peptide fold change (10 µM)	probe-labelled cysteine peptide fold change (50 µM)
DCP1A_Q9NPI6_39_QHDPYITSIADLTGQVALYTFCPK (UniProt Q9NPI6)	0.179	0.205
DPYSL2_Q16555_133_SCCDYSLHVDISEWHK (UniProt Q16555)	0.131	-0.000105
DECR2_Q9NUI1_53_HGCHTVIASR (UniProt Q9NUI1)	0.317	0.574
DBNL_Q9UJU6_97_KGACASHVSTMASFLK (UniProt Q9UJU6)	-0.0713	-0.568
DNAJC10_Q8IXB1_161_EFDAAVNSGELWFVNFYSPGCSHCHDLAPTWR (UniProt Q8IXB1)	0.476	-0.235
DENND3_A2RUS2_1094_DTSTSFLAFQLLPEEEQLWAACAGR (UniProt A2RUS2)	1.22	-0.0979
DIDO1_Q9BTC0_455_CGAQAGIK (UniProt Q9BTC0)	-0.117	-0.185
DCTN4_Q9UJW0_280_CEHNLSKPEFNPTSIK (UniProt Q9UJW0)	0.246	0.175
CPSF4_O95639_162_RVICVNYLVGFCPEGPSCK (UniProt O95639)	-0.292	0.0715
COX17_Q14061_23+24_KPLKPCCACPETK (UniProt Q14061)	-0.386	-0.745
DHX15_O43143_774_IAPQYYDMSNFPQCEAKR (UniProt O43143)	-0.432	-0.211
DHX37_Q8IY37_486_MLPAGGILVFLTGQAEVHALCR (UniProt Q8IY37)	0.281	0.563
DSTN_P60981_39_AVIFCLSADK (UniProt P60981)	-0.0558	-0.00534
DARS2_Q6PI48_202_MREYLCNLHGFVDIETPTLFKR (UniProt Q6PI48)	-0.272	-0.129
DHCR24_Q15392_393_CLQQALHTFQNDIHVYPIWLCPFILPSQPGLVHPK (UniProt Q15392)	0.14	-0.425
DDX21_Q9NR30_539_TGVCICFYQHK (UniProt Q9NR30)	-0.0402	-0.0081
DDX3X_O00571_128_WCDKSDEDDWSK (UniProt O00571)	-0.422	-0.388
DMRT1_Q9Y5R6_105_CNLIAER (UniProt Q9Y5R6)	1.19	0.0204
DCLRE1C_Q96SD1_34_AYFLSHCHK (UniProt Q96SD1)	0.0604	-0.0702
DIAPH1_O60610_964_LQFSEQVENIKPEIVSVTAACEELR (UniProt O60610)	0.176	0.06
DDX42_Q86XP3_339+346_ELCQQIHAECK (UniProt Q86XP3)	-0.0625	-0.045
DDX28_Q9NUL7_360_LHCIMPHVK (UniProt Q9NUL7)	-0.061	0.0889
CPSF3_Q9UKF6_223_FCNTVHDIVNR (UniProt Q9UKF6)	-0.0667	-0.11
DPP9_Q86TI2_184_TQCSGPR (UniProt Q86TI2)	-0.111	-0.073
CPNE2_Q96FN4_265_DSVPLEFECINPK (UniProt Q96FN4)	-0.22	-0.165
DDX28_Q9NUL7_453_DILLCTDIASR (UniProt Q9NUL7)	0.0908	0.0393
DNAJA1_P31689_271_RGEDLFMCMDIQLVEALCGFQK (UniProt P31689)	-0.021	0.281

Target	probe-labelled cysteine peptide fold change (10 µM)	probe-labelled cysteine peptide fold change (50 µM)
CRIP1_P50238_56_TLTSGGHAEHEGKPYCNHPCYAAMFGPK (UniProt P50238)	-0.889	-1.02
DIDO1_Q9BTC0_1449_MCADVR (UniProt Q9BTC0)	-0.0543	-0.242
DUS3L_Q96G46_358_RHQCEDIFGVQLEGAFPDTMTK (UniProt Q96G46)	0.0341	0.0134
DCAF10_Q5QP82_412_NSLEVVTPEVLGESDHGNCITSLQLHPK (UniProt Q5QP82)	0.152	-0.291
DOK3_Q7L591_133_LADCVSVLPADGESCPR (UniProt Q7L591)	0.0537	0.00634
DENR_O43583_44_VLYCGVCSLPTEYCEYMPDVAK (UniProt O43583)	-0.0798	-0.0802
CRIP2_P52943_150_DWHRPCLR (UniProt P52943)	0.642	-0.0653
DUS3L_Q96G46_396_TVEVDFVDINVGCPIDLVYKK (UniProt Q96G46)	-0.169	-0.11
DHRS7_Q9Y394_233_TELATYPGIIVSNICPGPVQSNIVENSLAGEVTK (UniProt Q9Y394)	-0.0824	0.0763
CORO1C_Q9ULV4_39_VTWDSSFCAVNPR (UniProt Q9ULV4)	0.0602	-0.0375
CORO7_P57737_691_IVWVCDGR (UniProt P57737)	0.154	0.334
DOK3_Q7L591_323_LPELTRPQPCPLPR (UniProt Q7L591)	0.463	-0.185
DNAJC2_Q99543_276_TLVDNAYSCDPR (UniProt Q99543)	-0.0127	-0.0992
DIP2B_Q9P265_1282_TCVVVAEERPR<|>DIP2C_Q9Y2E4_1263_TCVVVAEERPR (UniProt Q9Y2E4+Q9P265)	0.0276	0.197
DIAPH1_O60610_1227_AGCAVTSLLASELTK (UniProt O60610)	-0.0516	-0.221
CPT2_P23786_512_CSEAFVREPSR (UniProt P23786)	-0.197	-0.0581
DYNC1H1_Q14204_3573_WQASSLPADDLCTENAIMLK (UniProt Q14204)	-0.0171	-0.286
CRELD1_Q96HD1_229_CSGPEESNCLQCK (UniProt Q96HD1)	0.0143	-0.197
DDX42_Q86XP3_333_ELEPGDGPIAVIVCPTR (UniProt Q86XP3)	0.0933	0.0408
DDX42_Q86XP3_382_ALQEGAEIVVCTPGR (UniProt Q86XP3)	0.0737	0.0996
CTNNA1_P35221_772_TIADHCPDSACK (UniProt P35221)	-0.0482	-0.0902
DDX24_Q9GZR7_599_SLVFANSISCIK (UniProt Q9GZR7)	0.479	0.567
DDX58_O95786_428_NTDEALDYICK (UniProt O95786)	0.0328	0.169
DTWD2_Q8NBA8_143_FSEERDPELSTVCR (UniProt Q8NBA8)	0.148	0.0336
CRYBG1_Q9Y4K1_594+609_EVQLPTCHSNEPEVVSVASCAPPQEEVLGNEHSHCTAELAAK (UniProt Q9Y4K1)	-0.0918	-0.248
CYTH1_Q15438_323_EVEDSKKPNCFELYIPDNK (UniProt Q15438)	-0.213	-0.14
DPP8_Q6V1X1_611_LSSPEDDPTCK (UniProt Q6V1X1)	0.0995	0.0507

Target	probe-labelled cysteine peptide fold change (10 µM)	probe-labelled cysteine peptide fold change (50 µM)
CTR9_Q6PD62_196_TNPGCPAEVR (UniProt Q6PD62)	-0.0355	0.0417
CTSB_P07858_93_EQWPQCPTIK (UniProt P07858)	-0.026	-0.172
DLD_P09622_484_VCHAHPTLSEAFR (UniProt P09622)	0.111	-0.123
DLEC1_Q9Y238_256_LEDSCR (UniProt Q9Y238)	0.892	0.979
CTNNA2_P26232_792_IALYCHQLNICSK (UniProt P26232)	-0.0111	0.118
DUSP3_P51452_171_EIGPNDGFLAQLCQLNDR (UniProt P51452)	-0.408	-0.0736
DNM1L_O00429_300_LLMHHIRDCLPELK (UniProt O00429)	-0.355	-0.178
DHX9_Q08211_608+612_KDKDDDGGEDDDANCNLICGDEYGPETR (UniProt Q08211)	-0.128	-0.345
DDX17_Q92841_166+199_GGDVCPKPVFAFHHANFPQYVMDVLMDQHFTEPTPIQCQGFPLALSGR (UniProt Q92841)	-0.612	-0.604
CSNK1A1_P48729_249_MSTPVEVLCK (UniProt P48729)	-0.305	-0.401
DCTPP1_Q9H773_110_CRVDLPLAVLSK (UniProt Q9H773)	-0.361	-0.184
DGKZ_Q13574_876_EASVPLGTVVVPGDSDLELCR (UniProt Q13574)	0.514	0.581
DLGAP5_Q15398_129_YRPDMPCFLLSNQNAVK (UniProt Q15398)	-0.299	-0.594
DDX60L_Q5H9U9_502_CHVDEQSR (UniProt Q5H9U9)	-0.013	-0.526
DNAJB14_Q8TBM8_77_KPSGSGDQSKPNCTK (UniProt Q8TBM8)	-0.262	-0.569
DYNC1H1_Q14204_1977_MLSAVSQQVQCIQEALREHSNPNYDK (UniProt Q14204)	-0.708	-0.193
CORO7_P57737_75_VAHLGCHSDLVTDLDFSPFDDFLLATGSADR (UniProt P57737)	0.031	0.0305
DIP2A_Q14689_543_ALTQACGYSEAETLTNVLDFKR (UniProt Q14689)	0.205	0.286
DDX46_Q7L014_501_RGAEIIVCTPGR (UniProt Q7L014)	0.161	0.296
DCAF10_Q5QP82_213_TLSEAHEDCVNNIR (UniProt Q5QP82)	0.0726	-0.0884
DDX56_Q9NY93_185_SLLCHLPR (UniProt Q9NY93)	0.556	0.332
DECR2_Q9NUI1_22_HLFCPDLLR (UniProt Q9NUI1)	0.0413	-0.0816
DHX37_Q8IY37_616_LCVVATNVAETSLTIPGIK (UniProt Q8IY37)	-0.0366	0.0989
CRYL1_Q9Y2S2_141_QCIVAHPVNPPYYIPLVELVPHPETAPTTVDR (UniProt Q9Y2S2)	0.0328	-0.0222
DOK3_Q7L591_493_KGPAPCDRP (UniProt Q7L591)	-0.0118	0.0304

— the supplement of paper PMC12067093, “Discovery and optimisation of a covalent ligand for TRIM25 and its application to targeted protein ubiquitination” (Chemical Science, 2025)
